Assay in all cases: DAPPL (digital affinity profiling via proximity ligation, sequencing); 10 mM Tris-HCl pH 7.5, 50 mM NaCl, 1 mM DTT, 4% glycerol, room temperature, 30 min; GST-TFs on glutathione beads, 16-mer random dsDNA library, 0.1% formaldehyde crosslink after washing; high values mean tight binding
Test [1] concerns the target T1, FEV (Homo sapiens, UniProt Q99581 1-238).
T1 sequence: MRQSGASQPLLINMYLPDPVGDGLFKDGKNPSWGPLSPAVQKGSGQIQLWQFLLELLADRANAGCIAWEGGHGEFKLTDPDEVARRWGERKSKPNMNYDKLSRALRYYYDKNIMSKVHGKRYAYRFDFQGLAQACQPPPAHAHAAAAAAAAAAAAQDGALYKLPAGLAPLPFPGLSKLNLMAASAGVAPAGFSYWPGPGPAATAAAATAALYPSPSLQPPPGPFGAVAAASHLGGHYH
The conditions noted are these: protein: recombinant; tags: N-terminal GST; dsDNA, one strand shown. The procedure, abridged:
(§1)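 In yeast, human transcription factors were expressed with a GST fusion, then pulled down on glutathione beads and given DNA barcodes. Pooled with a tag-only sample, they were exposed to 200 nmole of a 16-mer random double-stranded DNA library (Tris/NaCl/DTT/glycerol buffer, room temperature, 30 min), washed, crosslinked with 0.1% formaldehyde, proximity-ligated using BsaI/T4 ligase for 1 h at 37 °C, PCR-amplified and read on an Illumina NextSeq500. Each hexamer's frequency of reads for a factor, divided by the matching frequency for the tag-only sample, gives the binding signal.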

In test [2] the target is ETV5 (Homo sapiens, UniProt P41161 1-510). The note with it: protein: recombinant; tags: N-terminal GST; dsDNA, one strand shown. The procedure, abridged:
as §1

Test [3] deals with HSF1 (Homo sapiens, UniProt Q00613 1-529). The note with it: protein: recombinant; tags: N-terminal GST; chain copies: 3; dsDNA, one strand shown. The procedure, abridged: as §1
Chain of HSF1 (Q00613 whole entry): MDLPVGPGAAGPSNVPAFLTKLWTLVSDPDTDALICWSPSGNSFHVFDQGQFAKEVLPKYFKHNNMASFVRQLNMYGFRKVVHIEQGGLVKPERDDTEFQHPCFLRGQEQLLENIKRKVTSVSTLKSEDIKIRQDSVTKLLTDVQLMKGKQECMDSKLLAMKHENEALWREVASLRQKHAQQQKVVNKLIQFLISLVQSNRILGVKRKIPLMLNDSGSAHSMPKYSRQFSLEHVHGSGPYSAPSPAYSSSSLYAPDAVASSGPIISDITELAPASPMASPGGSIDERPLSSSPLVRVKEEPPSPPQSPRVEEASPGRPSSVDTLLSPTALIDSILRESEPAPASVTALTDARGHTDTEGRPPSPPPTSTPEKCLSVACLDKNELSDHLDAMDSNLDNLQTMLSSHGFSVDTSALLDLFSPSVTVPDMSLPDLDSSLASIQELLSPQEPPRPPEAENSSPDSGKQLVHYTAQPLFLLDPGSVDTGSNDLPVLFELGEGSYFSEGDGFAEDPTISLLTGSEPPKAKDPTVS
For test [4], the target named is T2, SPIC (Homo sapiens, UniProt Q8N5J4 1-248).
T2 sequence: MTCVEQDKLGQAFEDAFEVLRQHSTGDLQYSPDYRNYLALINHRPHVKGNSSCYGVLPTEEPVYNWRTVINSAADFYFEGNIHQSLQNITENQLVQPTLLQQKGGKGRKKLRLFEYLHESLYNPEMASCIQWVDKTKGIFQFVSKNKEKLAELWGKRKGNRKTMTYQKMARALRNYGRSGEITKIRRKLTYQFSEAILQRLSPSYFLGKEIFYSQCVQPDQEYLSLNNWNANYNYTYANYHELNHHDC
The note with it: protein: recombinant; tags: N-terminal GST; dsDNA, one strand shown. The procedure, abridged:
as §1

The target of test [5] is ELF4 (Homo sapiens, UniProt Q99607 1-663). The note with it: protein: recombinant; tags: N-terminal GST; dsDNA, one strand shown. The procedure, abridged:
as §1

Test [6] has as its target T3, ELK4 (Homo sapiens, UniProt P28324-2 1-405).
T3 sequence: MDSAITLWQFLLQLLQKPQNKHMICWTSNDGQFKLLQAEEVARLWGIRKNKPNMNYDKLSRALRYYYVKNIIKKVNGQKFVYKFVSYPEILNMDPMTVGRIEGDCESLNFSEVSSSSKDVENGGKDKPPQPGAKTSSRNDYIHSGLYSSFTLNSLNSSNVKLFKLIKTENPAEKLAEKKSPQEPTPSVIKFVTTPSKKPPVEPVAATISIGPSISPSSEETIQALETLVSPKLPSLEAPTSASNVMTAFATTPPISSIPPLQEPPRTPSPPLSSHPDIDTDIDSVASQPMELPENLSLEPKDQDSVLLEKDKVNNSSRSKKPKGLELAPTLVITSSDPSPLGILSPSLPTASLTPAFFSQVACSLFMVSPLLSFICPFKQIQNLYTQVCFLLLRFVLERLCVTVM
The conditions noted are these: protein: recombinant; tags: N-terminal GST; dsDNA, one strand shown. The method in brief: as §1

Test [7] deals with T4, ETV2 (Homo sapiens, UniProt O00321 1-342).
T4 sequence: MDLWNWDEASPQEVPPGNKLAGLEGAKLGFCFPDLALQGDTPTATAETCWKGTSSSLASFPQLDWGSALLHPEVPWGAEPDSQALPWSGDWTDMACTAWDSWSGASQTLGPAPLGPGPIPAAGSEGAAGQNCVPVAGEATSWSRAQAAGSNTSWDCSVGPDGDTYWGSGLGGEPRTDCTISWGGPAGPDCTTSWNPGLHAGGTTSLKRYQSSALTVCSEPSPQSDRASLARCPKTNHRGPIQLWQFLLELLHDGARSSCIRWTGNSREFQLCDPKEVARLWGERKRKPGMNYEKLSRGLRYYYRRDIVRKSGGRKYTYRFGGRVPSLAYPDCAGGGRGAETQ
The conditions noted are these: protein: recombinant; tags: N-terminal GST; dsDNA, one strand shown. The procedure, abridged:
as §1

Test [8] addresses T5, ELF3 (Homo sapiens, UniProt P78545 1-371).
T5 sequence: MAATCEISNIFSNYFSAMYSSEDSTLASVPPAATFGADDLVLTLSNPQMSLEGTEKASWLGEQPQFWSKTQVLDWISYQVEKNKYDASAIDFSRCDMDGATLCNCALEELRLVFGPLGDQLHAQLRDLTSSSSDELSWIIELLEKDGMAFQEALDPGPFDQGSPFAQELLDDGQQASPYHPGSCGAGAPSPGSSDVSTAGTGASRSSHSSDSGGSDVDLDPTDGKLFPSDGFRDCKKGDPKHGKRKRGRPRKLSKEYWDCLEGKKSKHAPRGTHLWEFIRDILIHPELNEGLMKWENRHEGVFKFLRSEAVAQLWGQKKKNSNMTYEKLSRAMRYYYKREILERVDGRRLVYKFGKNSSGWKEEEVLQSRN
The conditions noted are these: protein: recombinant; tags: N-terminal GST; dsDNA, one strand shown. The procedure, abridged: as §1

Test [9] has as its target CRX (Homo sapiens, UniProt O43186 1-299). The note with it: protein: recombinant; tags: N-terminal GST; dsDNA, one strand shown. The method in brief:
as §1

Test [10] addresses ETV1 (Homo sapiens, UniProt P50549 1-477). The note with it: protein: recombinant; tags: N-terminal GST; dsDNA, one strand shown. The method in brief: as §1
In test [11] the target is T6, ERF (Homo sapiens, UniProt P50548 1-548).
T6 sequence: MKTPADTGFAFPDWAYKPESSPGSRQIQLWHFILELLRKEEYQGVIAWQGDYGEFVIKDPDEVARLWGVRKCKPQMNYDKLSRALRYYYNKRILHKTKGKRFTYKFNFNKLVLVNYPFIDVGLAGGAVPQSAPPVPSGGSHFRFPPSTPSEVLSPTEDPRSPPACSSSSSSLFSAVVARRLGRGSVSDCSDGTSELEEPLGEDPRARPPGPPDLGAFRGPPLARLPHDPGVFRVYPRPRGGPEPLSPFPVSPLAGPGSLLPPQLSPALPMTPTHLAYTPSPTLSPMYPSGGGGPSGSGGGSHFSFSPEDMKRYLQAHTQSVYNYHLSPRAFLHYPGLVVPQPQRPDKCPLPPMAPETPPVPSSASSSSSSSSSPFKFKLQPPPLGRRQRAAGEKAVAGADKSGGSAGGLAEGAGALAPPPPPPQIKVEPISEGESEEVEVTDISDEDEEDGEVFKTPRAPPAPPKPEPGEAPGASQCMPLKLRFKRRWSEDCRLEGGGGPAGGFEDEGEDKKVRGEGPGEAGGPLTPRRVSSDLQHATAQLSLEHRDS
The conditions noted are these: protein: recombinant; tags: N-terminal GST; dsDNA, one strand shown. The method in brief: as §1

In test [12] the target is T7, ETV3L (Homo sapiens, UniProt Q6ZN32 1-361).
T7 sequence: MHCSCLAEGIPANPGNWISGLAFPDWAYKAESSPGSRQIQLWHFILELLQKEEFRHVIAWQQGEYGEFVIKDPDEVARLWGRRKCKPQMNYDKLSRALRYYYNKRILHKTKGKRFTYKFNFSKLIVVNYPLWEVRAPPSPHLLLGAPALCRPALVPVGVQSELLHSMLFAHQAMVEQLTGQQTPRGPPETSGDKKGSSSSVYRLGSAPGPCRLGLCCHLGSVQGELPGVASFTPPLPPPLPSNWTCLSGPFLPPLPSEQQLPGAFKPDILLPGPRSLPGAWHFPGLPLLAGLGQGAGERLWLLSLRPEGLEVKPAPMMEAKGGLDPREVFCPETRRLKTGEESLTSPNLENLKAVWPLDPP
The note with it: protein: recombinant; tags: N-terminal GST; dsDNA, one strand shown. The method in brief: as §1

In test [13] the target is T8, ETS2 (Homo sapiens, UniProt P15036 1-469).
T8 sequence: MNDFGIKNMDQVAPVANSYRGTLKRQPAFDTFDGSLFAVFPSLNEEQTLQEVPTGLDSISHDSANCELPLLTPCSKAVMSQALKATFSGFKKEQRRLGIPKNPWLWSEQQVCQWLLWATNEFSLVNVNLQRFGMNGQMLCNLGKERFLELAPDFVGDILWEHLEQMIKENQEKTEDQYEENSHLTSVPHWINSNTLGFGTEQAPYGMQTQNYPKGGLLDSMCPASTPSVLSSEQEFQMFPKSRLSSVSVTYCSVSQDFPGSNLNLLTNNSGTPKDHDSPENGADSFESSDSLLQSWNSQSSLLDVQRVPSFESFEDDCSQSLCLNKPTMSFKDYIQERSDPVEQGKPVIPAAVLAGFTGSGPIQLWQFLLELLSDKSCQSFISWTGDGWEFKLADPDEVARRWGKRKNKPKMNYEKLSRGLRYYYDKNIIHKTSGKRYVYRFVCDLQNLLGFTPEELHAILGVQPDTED
The note with it: protein: recombinant; tags: N-terminal GST; dsDNA, one strand shown. The procedure, abridged:
as §1

Test [14] deals with T9, SPDEF (Homo sapiens, UniProt O95238 1-335).
T9 sequence: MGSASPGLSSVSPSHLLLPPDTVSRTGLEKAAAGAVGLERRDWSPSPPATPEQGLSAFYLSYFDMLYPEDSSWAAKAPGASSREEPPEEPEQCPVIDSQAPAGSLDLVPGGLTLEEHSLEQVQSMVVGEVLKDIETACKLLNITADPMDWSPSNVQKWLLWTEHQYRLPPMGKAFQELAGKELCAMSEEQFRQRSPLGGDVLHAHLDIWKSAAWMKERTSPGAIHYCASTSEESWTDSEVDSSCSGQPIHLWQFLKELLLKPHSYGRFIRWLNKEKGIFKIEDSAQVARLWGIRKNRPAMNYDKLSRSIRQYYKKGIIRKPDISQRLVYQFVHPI
The note with it: protein: recombinant; tags: N-terminal GST; dsDNA, one strand shown. The method in brief: as §1

Test [15] deals with T10, ETV7 (Homo sapiens, UniProt Q9Y603 1-341).
T10 sequence: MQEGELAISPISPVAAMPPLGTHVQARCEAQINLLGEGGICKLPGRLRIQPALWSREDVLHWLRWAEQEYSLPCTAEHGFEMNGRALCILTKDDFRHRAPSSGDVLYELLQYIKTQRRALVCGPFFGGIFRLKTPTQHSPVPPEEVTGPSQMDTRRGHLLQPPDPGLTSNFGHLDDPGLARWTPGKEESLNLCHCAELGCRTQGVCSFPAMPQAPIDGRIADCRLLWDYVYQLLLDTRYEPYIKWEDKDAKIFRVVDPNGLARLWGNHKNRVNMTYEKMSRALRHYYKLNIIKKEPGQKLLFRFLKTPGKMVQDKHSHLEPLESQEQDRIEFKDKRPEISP
The conditions noted are these: protein: recombinant; tags: N-terminal GST; dsDNA, one strand shown. The procedure, abridged:
as §1

Test [16] addresses T11, ELF5 (Homo sapiens, UniProt Q9UKW6-2 1-255).
T11 sequence: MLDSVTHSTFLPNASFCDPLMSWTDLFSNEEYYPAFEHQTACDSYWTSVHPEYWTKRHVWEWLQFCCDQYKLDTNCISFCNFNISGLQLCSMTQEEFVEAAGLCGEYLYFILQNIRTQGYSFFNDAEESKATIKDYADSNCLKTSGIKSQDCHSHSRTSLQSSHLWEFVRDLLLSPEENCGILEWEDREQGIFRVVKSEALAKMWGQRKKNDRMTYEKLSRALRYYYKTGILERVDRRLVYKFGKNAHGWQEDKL
The note with it: protein: recombinant; tags: N-terminal GST; dsDNA, one strand shown. The procedure, abridged:
as §1

In test [17] the target is T12, ETV3 (Homo sapiens, UniProt P41162-2 1-143).
T12 sequence: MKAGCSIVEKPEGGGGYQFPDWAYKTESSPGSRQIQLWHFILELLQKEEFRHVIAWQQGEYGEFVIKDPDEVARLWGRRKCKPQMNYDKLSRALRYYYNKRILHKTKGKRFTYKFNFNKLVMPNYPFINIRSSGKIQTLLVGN
The conditions noted are these: protein: recombinant; tags: N-terminal GST; dsDNA, one strand shown. The method in brief:
as §1

The target of test [18] is ETV6 (Homo sapiens, UniProt P41212 1-452). The conditions noted are these: protein: recombinant; tags: N-terminal GST; dsDNA, one strand shown. The method in brief:
as §1

Chain of ETV5 (P41161 whole entry): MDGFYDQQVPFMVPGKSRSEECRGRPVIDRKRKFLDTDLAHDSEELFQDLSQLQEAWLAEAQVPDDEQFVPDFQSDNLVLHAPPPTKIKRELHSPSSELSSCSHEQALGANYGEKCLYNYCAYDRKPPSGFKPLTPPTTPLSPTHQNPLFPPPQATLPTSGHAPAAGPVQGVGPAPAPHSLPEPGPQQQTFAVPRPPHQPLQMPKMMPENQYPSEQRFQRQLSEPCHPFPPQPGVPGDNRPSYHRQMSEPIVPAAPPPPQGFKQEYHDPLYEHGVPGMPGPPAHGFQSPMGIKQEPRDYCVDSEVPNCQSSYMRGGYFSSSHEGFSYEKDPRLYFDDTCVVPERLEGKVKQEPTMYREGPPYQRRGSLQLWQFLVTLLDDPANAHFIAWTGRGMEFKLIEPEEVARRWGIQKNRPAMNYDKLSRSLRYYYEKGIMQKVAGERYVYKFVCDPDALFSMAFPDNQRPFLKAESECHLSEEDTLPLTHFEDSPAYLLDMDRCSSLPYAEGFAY
Chain of CRX (O43186 whole entry): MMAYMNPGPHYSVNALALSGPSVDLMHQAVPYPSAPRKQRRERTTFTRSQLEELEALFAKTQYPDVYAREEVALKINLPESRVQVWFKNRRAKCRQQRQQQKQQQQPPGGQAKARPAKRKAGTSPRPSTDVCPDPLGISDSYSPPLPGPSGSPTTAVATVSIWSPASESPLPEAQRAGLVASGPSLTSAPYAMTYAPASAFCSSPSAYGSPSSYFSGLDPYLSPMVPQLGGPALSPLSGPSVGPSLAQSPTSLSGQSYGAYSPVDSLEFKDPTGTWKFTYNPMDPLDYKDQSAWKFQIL
Chain of ELF4 (Q99607 whole entry): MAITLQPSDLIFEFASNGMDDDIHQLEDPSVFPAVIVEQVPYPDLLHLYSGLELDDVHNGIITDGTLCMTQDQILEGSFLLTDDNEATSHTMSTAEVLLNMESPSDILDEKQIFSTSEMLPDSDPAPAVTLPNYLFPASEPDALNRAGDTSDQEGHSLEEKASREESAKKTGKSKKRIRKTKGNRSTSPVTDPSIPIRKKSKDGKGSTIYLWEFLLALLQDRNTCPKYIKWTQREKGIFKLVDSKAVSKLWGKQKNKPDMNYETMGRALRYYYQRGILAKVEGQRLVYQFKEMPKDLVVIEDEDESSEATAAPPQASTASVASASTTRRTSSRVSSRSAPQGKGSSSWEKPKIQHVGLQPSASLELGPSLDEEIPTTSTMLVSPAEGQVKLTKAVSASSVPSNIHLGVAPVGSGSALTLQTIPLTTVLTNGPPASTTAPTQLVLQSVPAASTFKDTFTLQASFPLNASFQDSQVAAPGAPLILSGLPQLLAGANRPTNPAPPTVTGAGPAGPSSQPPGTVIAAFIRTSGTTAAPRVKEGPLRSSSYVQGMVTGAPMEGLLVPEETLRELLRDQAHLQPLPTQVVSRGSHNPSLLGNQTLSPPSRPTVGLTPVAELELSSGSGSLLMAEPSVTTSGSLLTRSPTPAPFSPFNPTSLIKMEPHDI
Chain of ETV1 (P50549 whole entry): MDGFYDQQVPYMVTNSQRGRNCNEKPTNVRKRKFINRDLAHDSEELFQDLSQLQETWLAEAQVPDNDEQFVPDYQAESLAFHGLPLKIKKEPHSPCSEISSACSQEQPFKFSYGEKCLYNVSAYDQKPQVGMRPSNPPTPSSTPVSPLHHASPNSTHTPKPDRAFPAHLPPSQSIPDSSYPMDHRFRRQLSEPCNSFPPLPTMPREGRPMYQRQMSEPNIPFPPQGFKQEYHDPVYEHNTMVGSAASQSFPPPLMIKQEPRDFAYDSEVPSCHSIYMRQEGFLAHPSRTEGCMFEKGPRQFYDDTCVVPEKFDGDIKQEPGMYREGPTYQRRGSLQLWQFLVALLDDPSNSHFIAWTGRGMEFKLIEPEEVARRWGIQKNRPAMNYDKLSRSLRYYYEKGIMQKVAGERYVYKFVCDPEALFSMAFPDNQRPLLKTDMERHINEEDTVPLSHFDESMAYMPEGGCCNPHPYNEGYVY
Chain of ETV6 (P41212 whole entry): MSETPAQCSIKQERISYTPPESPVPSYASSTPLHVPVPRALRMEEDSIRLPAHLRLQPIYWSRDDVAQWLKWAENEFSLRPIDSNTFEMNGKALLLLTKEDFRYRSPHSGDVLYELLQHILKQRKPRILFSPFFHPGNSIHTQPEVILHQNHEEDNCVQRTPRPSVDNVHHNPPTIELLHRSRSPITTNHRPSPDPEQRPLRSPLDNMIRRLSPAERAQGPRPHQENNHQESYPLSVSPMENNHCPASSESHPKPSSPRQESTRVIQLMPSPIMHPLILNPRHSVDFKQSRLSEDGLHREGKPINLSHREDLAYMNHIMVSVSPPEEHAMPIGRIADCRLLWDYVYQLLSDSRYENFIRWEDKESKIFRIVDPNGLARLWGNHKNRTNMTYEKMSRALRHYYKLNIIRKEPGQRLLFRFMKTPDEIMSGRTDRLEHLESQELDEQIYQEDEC

With AAACCA, the binding signal in test [1] is 1.22 fold enrichment (6-mer frequency, TF over GST control); in [2], 1.15 fold enrichment (6-mer frequency, TF over GST control); in test [3], 1.09 fold enrichment (6-mer frequency, TF over GST control); in test [4], 1.16 fold enrichment (6-mer frequency, TF over GST control); in test [5], 1.2 fold enrichment (6-mer frequency, TF over GST control); in [6], 1.26 fold enrichment (6-mer frequency, TF over GST control). Further, the binding signal in [7] was 1.14 fold enrichment (6-mer frequency, TF over GST control); in [8] it was 1.17 fold enrichment (6-mer frequency, TF over GST control); in test [9], 1.14 fold enrichment (6-mer frequency, TF over GST control); in test [10], 1.09 fold enrichment (6-mer frequency, TF over GST control); in [11], 1.16 fold enrichment (6-mer frequency, TF over GST control); in test [12], 1.18 fold enrichment (6-mer frequency, TF over GST control). The binding signal in [13] is 1.17 fold enrichment (6-mer frequency, TF over GST control); in test [14], 1.1 fold enrichment (6-mer frequency, TF over GST control); in test [15], 1.2 fold enrichment (6-mer frequency, TF over GST control); in test [16] it was 1.13 fold enrichment (6-mer frequency, TF over GST control); in test [17] it was 1.15 fold enrichment (6-mer frequency, TF over GST control); in test [18] it was 1.21 fold enrichment (6-mer frequency, TF over GST control).

For the origin of these results see publication PMC7862700, “An all-to-all approach to the identification of sequence-specific readers for epigenetic DNA modifications on cytosine”.
